Test results taken from PubChem BioAssay AID485314 (National Center for Advancing Translational Sciences (NCATS), 2010).
About 4,500 (1.3%) of roughly 340,000 compounds were called active. About 5% were inconclusive and are not listed. Calls follow the shape of the dose curve; as a rule, active = well fitted inhibition curve with a large enough effect; inconclusive = small, poorly fitted or top-dose-only effect, or another doubt; inactive = no such curve, though single readings can be large or run the other way. This excerpt belongs to a sample that is enriched for actives.

Target: DNA polymerase beta (Homo sapiens) (UniProt P06746)
Assay: qHTS Assay for Inhibitors of DNA Polymerase Beta
Settings: Pol beta primer extension/strand displacement, fluorescence kinetic; series mostly up to 114 µM; activity change, negative = inhibition: at the top concentration
Outline: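 Human Pol beta at 10 nM; strand-displacement substrate 50 nM final. Compound exposure 15 min at room temperature before start, reaction 10 min at room temperature.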
% is scaled to controls: 0 for no effect and ±100 for the full control effect; potency is read from the fitted curve at half-maximal effect.

Structure (SMILES) | activity change, negative = inhibition | Potency
O=C(CCCN1C(=O)/C(=C\c2ccco2)SC1=S)Nc1cccc2ccccc12 | – | 10 µM (active)
O=C(O)c1ccc(Cn2c(SCc3ccc(F)cc3)nc3ccncc32)cc1 | 6.07% (inactive) | –
COc1ccc(C)cc1NC(=O)CNCc1cccs1 | 2.69% (inactive) | –
CC(C)(C)C(=O)CSc1nc2ccccc2o1 | 4.4% (inactive) | –
Cc1nn(CC(=O)N/N=C/c2ccc(F)cc2)c(C)c1[N+](=O)[O-] | 30.3% (inactive) | –
COc1ccc(S(=O)(=O)Nc2cc3c(C(=O)OC(C)C)c(C)oc3c3ccccc23)cc1 | -24.9% (inactive) | –
O=C(N/N=C/C=C/c1ccco1)c1cccs1 | – | 25.1 µM (active)
CCCn1c2ccccc2c2cnn(CC(=O)N3CCCC(C(=O)OCC)C3)c(=O)c21 (stereo not drawn) | -3.43% (inactive) | –
COc1ccc(S(=O)(=O)NCC(c2ccc(N(C)C)cc2)N2CCCC2)cc1 (stereo not drawn) | 1.79% (inactive) | –
CC(=O)Nc1ccc(S(=O)(=O)N2CCN(c3ccccc3)CC2)cc1 | 10.6% (inactive) | –
Cc1ccc(Nc2c(-c3ccc(Cl)cc3)nc3sccn23)c(C)c1 | 3.67% (inactive) | –
CCS(=O)(=O)c1cc([N+](=O)[O-])c(Sc2ccccc2N)s1 | 18% (inactive) | –
COc1ccc(N2CCN(C(=O)COc3ccc4c(C)cc(=O)oc4c3)CC2)cc1 | 0.172% (inactive) | –
Cc1ccc(C(=O)NNC(=O)c2cc3cc4ccccc4nc3s2)cc1 | – | 50.1 µM (active)
Cc1cccc(Cn2c(SCc3ccc(C(=O)N4CCC(C)CC4)cc3)nc3ccncc32)c1 | 19.7% (inactive) | –
O=C(N/N=C/c1ccco1)c1ccc(C(=O)N/N=C/c2ccco2)o1 | – | 17.8 µM (active)
Cc1ccc(OCC(=O)OCc2cc(=O)n3nc(C4CC4)sc3n2)cc1C | 35.9% (inactive) | –
Cc1nn(Cc2ccccc2)c(C)c1C(=O)NCCN1C(=O)S/C(=C\c2ccc(F)cc2)C1=O | 5.67% (inactive) | –
Cc1cccc(C2CC(=O)Oc3c2c(=O)n(C)c2ccccc32)c1 (stereo not drawn) | 0.545% (inactive) | –
CC(=O)c1ccc(S(=O)(=O)N2CCC3(CC2)OCCO3)cc1 | 8.96% (inactive) | –
COc1cccc(/C=N/Nc2ccc(Cl)nn2)c1 | -1.22% (inactive) | –

Structure (SMILES) | activity change, negative = inhibition | Potency
CCCn1c(NCc2ccc(N(CC)CC)cc2)nc2ccccc21 | -0.488% (inactive) | –
Cc1cccc(C(=O)OCC(=O)Nc2ccc(F)cc2)c1 | -11.2% (inactive) | –
CCN1CCN(C(c2ccc(C)cc2)c2c(O)cc(C)n(Cc3ccco3)c2=O)CC1 (stereo not drawn) | -20% (inactive) | –
Cc1ccc2nc(-c3ccccn3)cc(C(=O)Nc3ccc4c(c3)OCO4)c2c1 | -4.44% (inactive) | –
COC(=O)c1cnn(-c2ccc(C(=O)Nc3ccc(OC(F)(F)F)cc3)cc2)c1N | 5.55% (inactive) | –
COc1cc(C(=O)OC2CCOC2=O)c([N+](=O)[O-])cc1OC (stereo not drawn) | 2.75% (inactive) | –
COc1ccccc1N1CC(C(=O)Nc2nnc(SCC(=O)NCC3CCCO3)s2)CC1=O (stereo not drawn) | -12.3% (inactive) | –
CCOc1ccc(NC(=O)c2ncoc2-c2ccco2)cc1 | -4.76% (inactive) | –
CSc1nn(Cc2cccc(C)c2)c(N)c1S(=O)(=O)c1ccccc1 | -2.02% (inactive) | –
COc1ccc(C(=O)Nc2cccc(C(=O)OCc3cc(=O)n4c5c(sc4n3)CCCC5)c2)cc1 | -16.3% (inactive) | –
Cc1ccc(/C=C2\SC(=S)N(CCC(=O)Nc3ccc(O)cc3)C2=O)cc1 | 2.43% (inactive) | –
COc1cccc(-n2cc(C(=O)NCc3cccc(Cl)c3)c3ccccc3c2=O)c1 | 12.9% (inactive) | –
CCc1cccc(OC2OC(CO)C(O)C(O)C2NC(C)=O)c1 (stereo not drawn) | -1.07% (inactive) | –
Cc1ccc(Nc2c(-c3ccc(N(C)C)cc3)nc3nc[nH]n23)cc1 | 5.92% (inactive) | –
COc1ccccc1NC(=O)COC(=O)Cc1ccc(S(=O)(=O)N2CCCCC2)s1 | -5.94% (inactive) | –
O=C(CSc1nc2ccccc2c(=O)[nH]1)Nc1nc(-c2ccc(Br)cc2)cs1 | – | 4.47 µM (active)
Cc1cccc(C(=O)N2c3nc(-c4ccco4)nn3C3(CCCCC3)[C@@H]3CCCC[C@@H]32)c1 | 13.2% (inactive) | –
Cc1nnc(SCC(=O)NC2CCCC2)s1 | 2.1% (inactive) | –
CCN(Cc1ccccc1)S(=O)(=O)c1ccc2c(c1)CCCN2C(C)=O | 31.7% (inactive) | –
Cc1ccc(O)c(/C=N/NC(=O)COc2ccc3c(C)cc(=O)oc3c2)c1 | – | 22.4 µM (active)
O=c1[nH]n2c(-c3ccccc3)nc(O)c2c2ccccc12 | 34.8% (inactive) | –

Structure (SMILES) | activity change, negative = inhibition | Potency
O=C(COc1ccc(-n2cnnn2)cc1)Nc1ccccc1Cl | – | 28.2 µM (active)
COc1ccc(-c2cccc(NS(=O)(=O)c3cc(C)c(OC)c(C)c3C)c2)nn1 | 10.4% (inactive) | –
CCCCCn1c(=O)[nH]c2cc(C(=O)NCCN(C)CCCC)ccc2c1=O | -2.03% (inactive) | –
CCn1cc2nc(SCc3ccccc3Cl)n(CCc3ccccc3)c(=O)c2n1 | 1.98% (inactive) | –
NNC(=O)C1CCCn2c1nc1sc3c(c1c2=O)CCCC3 (stereo not drawn) | 2.75% (inactive) | –
COc1ccc(Cl)cc1NC(=O)CCS(=O)(=O)c1ccc(Br)cc1 | – | 3.16 µM (active)
O=C(CSc1nnc2scc(-c3ccc(F)cc3)n12)NCc1ccco1 | 11.6% (inactive) | –
COc1ccc(C(=O)CCC(=O)Nc2ccc(Cl)cc2)cc1 | -4.79% (inactive) | –
Cc1cc(/C=C2\SC(=O)N(C)C2=O)c(C)n1-c1cccc(C(=O)O)c1 | – | 28.2 µM (active)
COc1ccccc1NC(=O)CN1C(=O)c2ccccc2Sc2ccc(C(=O)N3CCCC3)cc21 | – | 50.1 µM (active)
CCC(=O)N1CCc2cc(S(=O)(=O)NC(C(=O)Nc3ccc(C(C)=O)cc3)C(C)C)ccc21 (stereo not drawn) | 41.1% (inactive) | –
O=c1c(NCc2cccs2)nccn1-c1ccccc1 | -23.5% (inactive) | –
CC(C)c1ccc(C(=O)OC2CCOC2=O)cc1 (stereo not drawn) | – | 20 µM (active)
CN1C=CC=C/C1=C1\SC(=S)N(Cc2ccccc2)C1=O | 6.67% (inactive) | –
Cc1nnc(SCC(=O)Nn2cnnc2)s1 | -9.11% (inactive) | –
CC(C)Nc1nnc(SCC(=O)c2c[nH]c3ccccc23)s1 | 1.26% (inactive) | –
CCc1nnc(NC(=O)Cc2cccs2)s1 | -16.2% (inactive) | –
Cc1ccc(N2CC(C(=O)Nc3ccc(S(=O)(=O)N4CCCC4)cc3)CC2=O)cc1C (stereo not drawn) | 1.24% (inactive) | –
COc1ccc(CNC(=O)c2ccc(NC(=O)N3CC4CCCN4c4ccccc43)cc2)cc1 (stereo not drawn) | 1.31% (inactive) | –
COc1cc(/C=N/NC(=O)c2cc(C)n(-c3ccc(F)cc3)c2C)cc(OC)c1O | -1.21% (inactive) | –
Cc1ccccc1-c1nc(CS(=O)(=O)CC(=O)Nc2cc(Cl)cc(Cl)c2)c(C)o1 | 0.293% (inactive) | –
